Test results reported in PubChem BioAssay AID463173 (ICCB-Longwood Screening Facility, Harvard Medical School, 2010).
In all, about 52,000 compounds went through this assay and about 4,300 (8.3%) were called active. No stated cut-off is given here; in the data, active means survival mostly below about 52% (no sharp cut-off); inactive means mostly above about 56%. The full list was thinned out, with actives kept by preference.

What follows are molecules tested on DeltatarO mutant (assay: S. aureus survival, RN4220 and DeltatarO strains – OD600, teichoic acid synthesis inhibitors, primary screen (AID 463173)). Details: S. aureus RN4220 wild type/DeltatarO growth, OD600, 18 h, active compounds read low, screened at 18.75 µg/mL (by protocol).

| Structure (SMILES) | survival |
| --- | --- |
| CC(=O)Nc1ccc(OCC(O)CN2CCN(c3ccc(C)c(Cl)c3)CC2)cc1 (stereo not given) | 76% (inactive) |
| Cc1ccc(C)c(N2CCN(CCCNC(=O)c3ccc4nc(N5CCC(C)CC5)sc4c3)CC2)c1 | 4% (active) |
| COc1ccc(C)cc1NC(=O)C(=O)NCCc1csc2nc(-c3ccccc3F)nn12 | 72% (inactive) |
| Cc1oc(CSCCSCc2cc(C(=O)O)c(C)o2)cc1C(=O)O | 94% (inactive) |
| Cc1ccc(NC(=O)c2sc3nc(-c4ccc(F)cc4)cn3c2C)c(C)c1 | 81% (inactive) |
| COc1ccc(OC)c(NC(=O)c2c(C)oc3ncnc(N4CCOCC4)c23)c1 | 134% (inactive) |
| Cc1ccc2c(c1)c(=O)c(S(=O)(=O)c1ccc(F)cc1)cn2CC(=O)Nc1ccc2c(c1)OCO2 | 70% (inactive) |
| COc1cc(/C=C(\C#N)c2nc3ccccc3[nH]2)ccc1OCc1ccccc1F | 50% (inactive) |
| Cc1cccc(-c2nc(SCC(=O)Nc3ccc4c(c3)OCO4)c(-c3ccccc3)[nH]2)c1 | 40% (active) |
| O=C(NCCC1=CCCCC1)c1ccc2c(c1)sc1nc(-c3ccc(F)cc3)cn12 | 63% (inactive) |
| CN(C(=O)CSc1nc2ccc(NC(=O)c3ccccc3F)cc2s1)c1ccccc1 | 103% (inactive) |
| O=C(O)CCc1ccc(-c2ccc(Br)cc2)n1-c1ccccc1O | 64% (inactive) |
| COc1cccc(N2CCN(S(=O)(=O)c3ccc4[nH]c5c(c4c3)CCCC5)CC2)c1 | 84% (inactive) |
| O=C(Nc1cccc(C(=O)OCc2cc(=O)n3c4c(sc3n2)CCCC4)c1)c1ccccc1 | 102% (inactive) |
| COc1cccc(C(=O)Nc2nc3nc(C)c(C)c(=O)n3[nH]2)c1 | 104% (inactive) |
| Cc1ccc(S(=O)(=O)c2nc(-c3cccs3)oc2SC(C)c2ccccc2)cc1 (stereo not given) | 55% (inactive) |
| Cc1cc(C)c(NC(=O)CSc2nc(=O)n(Cc3cccnc3)c3c2CCC3)c(C)c1 | 104% (inactive) |
| CC(=O)c1ccc(N2CCN(S(=O)(=O)c3ccc(-c4cc(C)no4)s3)CC2)cc1 | -5% (active) |
| CCOc1ccc(-c2nnc(SCC(=O)NCc3ccc(C)cc3)nc2-c2ccc(OCC)cc2)cc1 | 106% (inactive) |
| CCc1cc(C(=O)Nc2sc(C)c(CC)c2C#N)no1 | 35% (active) |
| Cc1ccc(CN(Cc2ccco2)C(=O)c2oc3cc(Br)ccc3c2C)cc1 | 43% (active) |
| COc1ccc2oc(-c3ccc(C)c(NC(=O)c4ccc5c(c4)OCCO5)c3)nc2c1 | 70% (inactive) |
| COc1ccc(-c2cc(C(F)(F)F)n3nc(C(=O)NCC45CC6CC(CC(C6)C4)C5)cc3n2)cc1OC | 137% (inactive) |
| CSc1nc2c(c(=O)[nH]1)C(c1cccc(F)c1F)CC(=O)N2 (stereo not given) | 111% (inactive) |
| CC(C)(C)c1ccc(C(=O)N2CCC(c3nc4ccccc4o3)CC2)cc1 | 86% (inactive) |

| Structure (SMILES) | survival |
| --- | --- |
| Cc1cccc(C)c1Nc1nc2ccccc2nc1NS(=O)(=O)c1ccccc1 | 79% (inactive) |
| O=C(C1CCN(c2ncnc3c2nc2n3CCCCC2)CC1)N1CCN(c2ccccc2)CC1 | 72% (inactive) |
| Cc1cccc(N2CCN(C(=O)CN3C(=O)CSc4c3c(C)nn4-c3ccccc3)CC2)c1C | 83% (inactive) |
| Cc1ccccc1NC(=O)CCC(=O)N1CC(C)Sc2ccccc21 (stereo not given) | 64% (inactive) |
| CC1CCCN(Cc2c(O)ccc3c(=O)c(-c4ccccc4Cl)c(C(F)(F)F)oc23)C1 (stereo not given) | 43% (active) |
| CC(=O)c1ccc(N2CCN(S(=O)(=O)c3c(C)nc4sc(C)cn4c3=O)CC2)cc1 | 75% (inactive) |
| CCC(=O)Nc1cccc(OCc2cc(=O)n3cc(C)ccc3n2)c1 | 55% (inactive) |
| COC(=O)c1ccccc1NC(=O)Cn1c(=O)n(-c2cccc(OC)c2)c(=O)c2c(C)c(C(=O)N(C)C)sc21 | 117% (inactive) |
| CCCC1=Nc2cc(C(=O)NC3CCCCC3)ccc2Sc2ccc(C)cc21 | 94% (inactive) |
| Cc1ccc(C(=O)Nc2ccc(C(=O)O)cc2)cc1S(=O)(=O)Nc1ccccc1 | 74% (inactive) |
| Cc1oc(-c2ccc(Cl)cc2)nc1CS(=O)CC(=O)NCc1ccc(Cl)cc1 (stereo not given) | 63% (inactive) |
| CCCNC(=O)c1ccc(Cn2c(SCC(N)=O)nc3ccccc3c2=O)cc1 | 91% (inactive) |
| COc1ccc(OC)c(/C=N/c2ncn[nH]2)c1 | 101% (inactive) |
| CC1CN(C(=O)CCC(=O)NCc2cccs2)c2cc(Cl)ccc2O1 (stereo not given) | 84% (inactive) |
| CN(Cc1ccccc1)c1nc2c(S(=O)(=O)c3cccc(Cl)c3)nnn2c2ccsc12 | 36% (active) |
| COc1ccc(Cl)cc1Nc1cc(C)nc2nc(-c3ccccc3C)nn12 | 70% (inactive) |
| O=C(NC1CCCCCC1)C1CCN(C(=O)N2CCOc3ccc(Cl)cc32)CC1 | 46% (active) |
| CN(C)c1ccc(NC(=O)Cn2c(SCc3ccccc3F)nc3cccnc32)cc1 | 124% (inactive) |
| Cc1ccc(-n2ncc3c(N4CCCCCC4)ncnc32)cc1Cl | 102% (inactive) |
| Cc1ccc(CN(Cc2cccn2-c2nnc(N3CCCC3=O)s2)C(=O)Nc2cc(C)cc(C)c2)cc1 | 123% (inactive) |
| CCOc1ccc(CNC(=O)CCCn2c(=O)c3cccn3c3cccnc32)cc1 | 120% (inactive) |
| CCOC(=O)c1cnc2c(ccc3ccccc32)c1Nc1ccc(OCC)cc1 | 5% (active) |
| COc1ccc(OC)c(N=c2oc3cc(O)ccc3cc2C(=O)Nc2ccccn2)c1 | 70% (inactive) |
| CC(=O)c1ccc(NC(=O)C2CCCN(S(=O)(=O)c3cn(C)cn3)C2)cc1 (stereo not given) | 94% (inactive) |
| Cc1cc(F)ccc1NC(=O)c1csc2c1CCC(C)C2 (stereo not given) | 89% (inactive) |

| Structure (SMILES) | survival |
| --- | --- |
| CCC1CCCCN1C(=O)Cn1c(=O)n(CC2CCC(C(=O)NC)CC2)c(=O)c2sccc21 (stereo not given) | 102% (inactive) |
| CCOc1ccc(S(=O)(=O)N2Cc3ccccc3CC2C(=O)Nc2ccc(NC(C)=O)cc2)cc1 (stereo not given) | 69% (inactive) |
| CCOc1ccc(NC(=O)C(C)n2c(=O)cc(C)c3c(C)nn(-c4ccccc4)c32)cc1 (stereo not given) | 83% (inactive) |
| O=C(CCc1ccccc1)NCc1nc2cccnc2n1Cc1ccc(F)cc1 | -4% (active) |
| COc1ccccc1NC(=O)CSc1nc2ccccc2c2nc(-c3ccccc3)nn12 | 90% (inactive) |
| Cc1ccc(NC(=O)Cc2coc3ccc(C(C)C)cc23)c(C)c1 | 88% (inactive) |
| CC1CCN(S(=O)(=O)c2ccc3c(c2)N(CC(=O)NCCCN2CCCC(C)C2)C(=O)CS3)CC1 (stereo not given) | 75% (inactive) |
| Cc1ccc(NC(=O)CSc2nc3c([nH]c4ccccc43)c(=O)n2-c2ccccc2)c(C)c1 | 96% (inactive) |
| CCC(=O)Nc1ccccc1-c1nc2ccccc2n(C(C)C(=O)Nc2cccc(Cl)c2C)c1=O (stereo not given) | 42% (active) |
| CCOc1ccc(NC(=O)CCNS(=O)(=O)c2cccc3nonc23)cc1 | 70% (inactive) |
| CCC(=O)N1CCc2cc(CNS(=O)(=O)c3ccc(Cl)s3)ccc21 | 93% (inactive) |
| Cc1ccccc1Oc1nc2c(c(=O)n(C)c(=O)n2C)n1Cc1ccc(Br)cc1 | 143% (inactive) |
| CCC(=O)Nc1cccc(NC(=O)c2cccs2)c1 | 72% (inactive) |
| Cc1ccc(-c2nc(C)c(CCNS(=O)(=O)c3ccc(F)c(C(F)(F)F)c3)s2)cc1 | -4% (active) |
| CCCSc1nc2sc3c(c2c(=O)n1-c1cccc(Br)c1)CC(C)(C)OC3 | 61% (inactive) |
| Cc1ccc(S(=O)(=O)N2C(=O)CCC2C(=O)N2CCCC2)cc1 (stereo not given) | 97% (inactive) |
| COc1ccc(Br)c2c1-c1nc(NC(=O)c3ccccc3F)sc1C2 | 69% (inactive) |
| COc1cccc(NC(=O)c2cc3c(-c4ccc(Cl)cc4)nn(C)c3s2)c1 | 84% (inactive) |
| COc1ccccc1NC(=O)Cn1c(=O)n(-c2cccc(C(C)=O)c2)c(=O)c2c3c(sc21)CN(C(C)=O)CC3 | 89% (inactive) |
| Cc1c(C(=O)NCc2ccccc2Br)oc2ccc3c(c12)C(=O)CC(C)(C)O3 | 83% (inactive) |
| COc1ccc(CCNC(=O)c2cc(C)nc3c2c(C)nn3-c2ccccc2)cc1OC | 92% (inactive) |
| O=C(NCCc1ccccc1)c1ccc2c(c1)CCN2S(=O)(=O)c1ccc(Br)cc1 | 67% (inactive) |
| CCC(=O)Nc1ccccc1-c1nc2ccccc2n(Cc2cccc(Br)c2)c1=O | 49% (inactive) |
| N#CC1=C(N)C(C#N)(C#N)C(c2ccccc2)C2CCCC=C12 (stereo not given) | 97% (inactive) |
| CCN(CC)S(=O)(=O)c1ccc2c(c1)c(=O)c(C(=O)N1CCN(c3cccc(C)c3)C(C)C1)cn2C (stereo not given) | 78% (inactive) |

| Structure (SMILES) | survival |
| --- | --- |
| O=C(Nc1ccc(Cl)cc1)C1CCC(CNS(=O)(=O)c2ccc(Br)s2)CC1 (stereo not given) | 86% (inactive) |
| Cc1ccc(NC(=O)CSc2ncc(S(=O)(=O)c3ccc(C(C)C)cc3)c(=O)[nH]2)cc1C | 87% (inactive) |
| CC1CCN(S(=O)(=O)c2ccc(NC(=O)CSc3nnnn3C)cc2)CC1 | 97% (inactive) |
| CCSc1nc2ccccc2c(OCc2cc(C(=O)OC)ccc2OC)c1C(=O)OC | -12% (active) |
| Cc1ccc(-c2nnc3c4ccccc4c(-c4ccccc4)nn23)cc1 | 134% (inactive) |
| O=C(CCCCCn1c(=O)[nH]c2ccsc2c1=O)NCc1ccccc1 | 89% (inactive) |
| COc1ccc(CNS(=O)(=O)c2ccc(C(=O)N(C)C)s2)cc1 | 66% (inactive) |
| COc1ccc(Br)cc1CNC(=O)C(C)n1nc(C)n2c(cc3occc32)c1=O (stereo not given) | 46% (active) |
| COc1ccc(Cn2ccc3nc(C)c(C(=O)N4CCN(c5ccccc5)CC4)cc3c2=O)cc1 | 85% (inactive) |
| Fc1ccccc1N1CCN(c2ncnc3onc(-c4ccc(Cl)cc4)c23)CC1 | 54% (active) |
| CCc1ccc2nc(N(Cc3cccnc3)C(C)=O)sc2c1 | 91% (inactive) |
| O=C(O)c1c(-c2ccccc2)oc2ccc(OCc3ccc(Cl)c(Cl)c3)cc12 | -1% (active) |
| COc1ccc(Cn2ccc3nc(C)c(C(=O)Nc4ccc(OC)cc4OC)cc3c2=O)cc1 | 8% (active) |
| COc1ccccc1Cn1ccn(Cc2ccc(C)cc2)c(=O)c1=O | 112% (inactive) |
| CCC(=O)Nc1ccccc1-c1nc2ccccc2n(C(C)C(=O)Nc2ccc(OC)cc2)c1=O (stereo not given) | 55% (inactive) |
| CC(C)c1ccc2oc(-c3ccc(Cl)c(NC(=O)Cc4ccccc4)c3)nc2c1 | 116% (inactive) |
| COc1cc(-c2noc(-c3ccc(NCc4ccco4)c([N+](=O)[O-])c3)n2)cc(OC)c1OC | 49% (active) |
| CCOC(=O)c1cc(OC(=O)c2ccccc2OC)n(-c2ccccc2)n1 | 54% (inactive) |
| Cc1cc(C)c2c(=O)cc(C(=O)NCCc3ccc(S(N)(=O)=O)cc3)oc2c1 | 61% (inactive) |
| CCOc1ccc(NC(=O)CSc2nccn2Cc2ccco2)cc1 | 91% (inactive) |
| CCN(CCCNC(=O)c1cc2cc3cc(OC)ccc3nc2s1)c1cccc(C)c1 | 46% (active) |
| COc1cccc(Cn2cc(S(=O)(=O)c3ccc(C)cc3)c(=O)c3cc4c(cc32)OCO4)c1 | 67% (inactive) |
| Cc1nc2ccn(Cc3cccs3)c(=O)c2cc1C(=O)N1CCN(c2ccc(F)cc2)CC1 | 131% (inactive) |
| CC(=O)c1cccc(NC(=O)c2cc(-c3ccc4c(c3)OCCO4)on2)c1 | 45% (active) |
| CC(C)OCCCNC(=O)CCCn1c(SCC(N)=O)nc2c(sc3ccccc32)c1=O | 88% (inactive) |
